Laboratory results taken from PubChem BioAssay.

Assays:
[1] = system: Human papillomavirus type 1a protein E7 (residues 44-93); test: small molecules binding HPV E7 44-93 – biochemical, small-molecule microarray, residues 44-93, 635 nm fluorescence, primary screen (AID 1108); conditions: fluorescence 635 nm, higher = more signal;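 also: E7 fragment applied at 1 µg/mL in TBST for 1 h at 4 C; score combines spot fluorescence with its signal to noise ratio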
[2] = hepatitis C replication reporter changes, two-sided – Huh7 cells, luciferase reporter, HCV replication inhibitor project, primary screen (AID 1109); conditions: Huh7 HCV replicon luciferase reporter, 48 h; higher = more signal;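 also: huh7 hepatoma cells harbouring a luciferase neomycin HCV replicon reporter; luciferase luminescence as measure of HCV replicon replication; test concentration not given here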
[3] = target: Left-right determination factor 2 (Homo sapiens) (UniProt O00292); test: small molecules binding LEFTY2 protein – biochemical, small-molecule microarray, 635 nm fluorescence scan, primary screen (AID 1110); conditions: higher = more signal
[4] = target: Calmodulin-1 (Homo sapiens) (UniProt P0DP23); test: small molecules binding calmodulin-1 with EGTA – biochemical, small-molecule microarray, Cy5-labelled CALM1, profiling panel (AID 1111); conditions: Cy5-CALM1 binding fluorescence, higher = more signal;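 also: labelled calmodulin applied in Tris saline Tween buffer holding calcium plus EGTA and DTT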
[5] = target: Calmodulin-1 (Homo sapiens) (UniProt P0DP23); test: small molecules binding Ca-loaded calmodulin-1 – biochemical, small-molecule microarray, Cy5-labelled CALM1, plus calcium, artefact control for SMM control-protein annotation, profiling panel (AID 1112); conditions: Cy5-CALM1 binding fluorescence, higher = more signal;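 also: score merges spot fluorescence with signal to noise from triplicate slides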
[6] = probe aWnt5a binding to arrayed compounds – biochemical, biotinylated probe, 635/667 nm fluorescence, primary screen (AID 1113); conditions: small-molecule microarray, higher = more signal;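 also: score merges 667 nm fluorescence intensity with signal-to-noise per printed feature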
[7] = probe aShh binding to arrayed compounds – biochemical, biotinylated probe, 635/667 nm fluorescence, primary screen (AID 1114); conditions: small-molecule microarray, higher = more signal;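 also: probe is biotin-labelled aShh protein from a stem cell growth factor screen; measures binding of labelled protein to compounds printed on the slide; score merges feature fluorescence at 667 nm with signal-to-noise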
[8] = probe aNog binding to arrayed compounds – biochemical, biotinylated probe, 635/667 nm fluorescence, primary screen (AID 1115); conditions: small-molecule microarray, higher = more signal;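 also: probe is biotinylated aNog protein used at 0.15 µg/mL for 1 h at 4 C; z-score combines 667 nm fluorescence of each spot with its signal to noise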
[9] = target: Torsin-1A-interacting protein 1 (Homo sapiens) (UniProt Q5JTV8); test: compound microarray binding of lysate hLAP1 – cell lysate, small-molecule microarray, COS7 lysate, 635/667 nm fluorescence, primary screen (AID 1116); conditions: 635 nm fluorescence, higher = more signal
[10] = target: Alpha-bungarotoxin (Bungarus multicinctus) (UniProt P60615); test: compounds binding labelled alpha-BTX control protein – biochemical, small-molecule microarray, Alexa647 label, 635/667 nm fluorescence, artefact control for SMM control protein annotation, profiling panel (AID 1117); conditions: alpha-BTX-A647 binding fluorescence, higher = more signal
Chain of Alpha-bungarotoxin (Bungarus multicinctus) (P60615 whole entry, looked up): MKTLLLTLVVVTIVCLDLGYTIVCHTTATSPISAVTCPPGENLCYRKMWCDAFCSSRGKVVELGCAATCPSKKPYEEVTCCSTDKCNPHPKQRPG

Chain of Torsin-1A-interacting protein 1 (Homo sapiens) (Q5JTV8 whole entry, looked up): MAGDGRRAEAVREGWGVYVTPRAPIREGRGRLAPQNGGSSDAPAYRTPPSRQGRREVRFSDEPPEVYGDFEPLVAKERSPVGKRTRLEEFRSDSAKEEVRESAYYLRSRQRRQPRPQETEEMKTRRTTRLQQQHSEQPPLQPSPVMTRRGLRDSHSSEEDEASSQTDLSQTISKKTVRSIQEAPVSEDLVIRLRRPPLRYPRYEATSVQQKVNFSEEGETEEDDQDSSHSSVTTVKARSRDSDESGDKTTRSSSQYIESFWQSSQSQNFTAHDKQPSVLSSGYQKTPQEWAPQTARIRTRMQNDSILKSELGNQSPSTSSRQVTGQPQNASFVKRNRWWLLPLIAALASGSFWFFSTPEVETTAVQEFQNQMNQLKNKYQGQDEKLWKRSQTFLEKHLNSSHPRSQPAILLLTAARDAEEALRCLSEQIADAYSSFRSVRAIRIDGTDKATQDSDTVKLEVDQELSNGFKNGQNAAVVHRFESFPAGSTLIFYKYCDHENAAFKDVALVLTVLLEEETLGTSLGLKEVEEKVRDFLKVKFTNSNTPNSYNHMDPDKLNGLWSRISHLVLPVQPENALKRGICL
Chain of Left-right determination factor 2 (Homo sapiens) (O00292 whole entry, looked up): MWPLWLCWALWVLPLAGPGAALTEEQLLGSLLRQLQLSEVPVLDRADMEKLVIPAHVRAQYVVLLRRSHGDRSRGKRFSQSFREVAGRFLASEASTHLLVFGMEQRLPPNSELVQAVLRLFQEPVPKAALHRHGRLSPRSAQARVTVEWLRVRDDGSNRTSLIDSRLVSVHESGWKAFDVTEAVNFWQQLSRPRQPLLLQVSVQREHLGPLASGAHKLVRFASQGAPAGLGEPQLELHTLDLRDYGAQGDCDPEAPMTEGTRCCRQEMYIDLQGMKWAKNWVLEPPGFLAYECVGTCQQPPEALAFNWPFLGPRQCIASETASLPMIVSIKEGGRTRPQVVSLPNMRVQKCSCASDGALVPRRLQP

Compound	composite z-score [1]	z-score [2]	composite z-score [3]	composite z-score [4]	composite z-score [5]	composite z-score [6]	composite z-score [7]	composite z-score [8]	composite z-score [9]	composite z-score [10]
COc1ccc(CCNC(=O)[C@@]2(c3ccc([N+](=O)[O-])cc3)CC(=O)N(C3CCCCC3)[C@@H]2c2ccc(CO)cc2I)cc1	0.535	-2.57	0.497	0.529	0.113	-0.0643	0.108	0.639	0.733	0.201
CCOC(=O)C[C@H]1[C@H](OC(=O)c2cc3ccccc3oc2=O)[C@@H](NC(=O)Cc2ccc(OC)cc2)c2cc(OCCCO)ccc2N1C(=O)Cc1ccc(OC)cc1	0.351	-1.73	0.594	-0.326	-0.54	-0.096	-0.145	-0.0428	0.0475	0.329
COC(=O)[C@H](Cc1ccccc1)N1CC(C)(OC)O[C@@H](Cc2ccccc2)[C@H]1/C=C/C1CC1 (stereo not given in full)	0.208	-1.84	-0.17	-0.0441	-0.233	-0.0239	-0.198	0.0299	0.726	0.2
Cc1ccc(S(=O)(=O)N2[C@@H](c3ccccc3)C(C(=O)O)=CC[C@H]2c2ccc(F)cc2)cc1	1.46	-0.547	-1.25	-0.599	-0.388	0.108	-0.291	0.325	1.94	1.18
[N-]=[N+]=Nc1ccccc1C[C@@]1(C(=O)NCC(O)CO)N=C(c2ccc(OCCCO)cc2)O[C@@H]1c1ccccc1N=[N+]=[N-] (stereo not given in full)	0.796	-3.13	-0.458	2.15	0.176	0.0586	0.348	-0.596	1.64	0.427
COc1ccc([Si](C)(C)[C@@H]2[C@@H](CC(=O)N(CCO)Cc3ccccc3)O[C@]3(C(=O)N(Cc4cccc(I)c4)c4ccccc43)[C@H]2C)cc1	1.28	-3.82	0.741	2.83	1.21	-0.0425	0.564	0.0051	0.319	0.855
C=CCNC(=O)[C@H]1[C@@H]2C(=O)O[C@@H](c3ccccc3)[C@@H](c3ccccc3)N2[C@@H](c2ccc(O)cc2)[C@]12C(=O)N(C(=O)OCCOC)c1ccc(C#Cc3ccc(OC)cc3)cc12	1.33	-1.09	0.254	1.38	-0.0807	-0.001	0.229	-0.477	0.42	0.286
CC[C@@H](O[Si](C#C[Si](C(C)C)(C(C)C)C(C)C)(C(C)C)C(C)C)c1cn([C@H](C)c2ccccc2)nn1	0.818	-0.772	0.435	-0.273	-0.0786	-0.0758	0.0637	-0.28	0.651	0.188
CCCCC(=C=CC[C@H](O)c1ccccc1OCCO)CCO	0.5	-1.69	-0.115	-0.541	-0.533	-0.0031	-0.108	0.0796	0.228	0.124
COc1ccc([Si](C)(C)[C@H]2[C@H](CC(=O)N(CCO)Cc3ccccc3)O[C@@]3(C(=O)N(c4ccccc4)c4ccccc43)[C@@H]2C)cc1	1.32	-5.19	0.753	0.503	-0.0244	-0.104	0.0022	-0.519	0.105	1.17
CC(C)[Si]1(C(C)C)OCc2cc(-c3ccc(-c4ccc(Cl)c(Cl)c4)o3)nc(-c3ccc(Oc4ccccc4)cc3)c21	-1.76	-0.105	-1.44	-0.168	0.698	-0.265	-0.243	-0.132	-1.22	-1.55
[N-]=[N+]=Nc1ccccc1C[C@]1(C(N)=O)COC(c2ccc(OCCCO)cc2)=N1	0.66	-1.17	-0.899	0.707	0.694	-0.0462	0.486	0.381	1.02	-0.364
C=CCNC(=O)[C@H]1[C@@H]2C(=O)O[C@@H](c3ccccc3)[C@@H](c3ccccc3)N2[C@@H](c2ccc(O)cc2)[C@]12C(=O)Nc1ccccc12	0.864	-0.462	-0.588	0.51	0.0876	-0.148	-0.0769	-0.0089	1.33	0.269
COC(=O)[C@@]1(Cc2ccc(F)cc2)[C@H]2c3cc(C(=O)N4CCCC4)n(CCc4c[nH]c5cc(F)ccc45)c3C[C@H]2CN1C(=O)c1ccccc1	1.41	-1.62	0.119	1.91	1.2	0.562	0.472	-0.615	-0.291	0.841
CS(=O)(=O)CCOC(=O)C1=CC(CCCO)=CC(C2CC2)N(Cc2sc3ccccc3c2Cl)C=C1C(=O)OCCS(C)(=O)=O (stereo not given)	0.632	-2.01	0.191	1.18	0.811	0.0324	0.214	0.614	-0.643	0.904
CCCCCCCCCCC(O)C1C=CC2C(=O)N(C)C(=O)C2N1Nc1ccccc1 (stereo not given)	0.164	-0.28	-2.42	0.194	1.19	-0.252	-0.121	0.101	0.504	-0.868
C=CCC(OC(C)=O)[C@@H]1[C@@H](N(Cc2ccc(-c3ccccc3)cc2)C(=O)Cc2ccc(OC)cc2)c2cc(OCCCO)ccc2N1C(=O)Cc1ccc(OC)cc1 (stereo not given in full)	-0.37	-0.496	0.055	0.194	0.7	0.055	-0.229	-0.128	0.468	0.171
[N-]=[N+]=Nc1ccccc1C[C@]1(C(=O)N2CCCCC2)N=C(c2ccc(OCCCO)cc2)O[C@H]1c1ccccc1	-0.0987	-2.42	0.0344	1.8	0.727	0.0101	0.202	-0.544	0.824	1.93
C=C[C@@H](CO)NS(=O)(=O)c1ccc(Br)cc1	-1.71	0.0931	-0.671	-1.05	-0.453	-0.208	-0.153	-0.158	0.127	-0.796
C=CCOC(=O)[C@H]1[C@@H]2C(=O)O[C@@H](c3ccccc3)[C@@H](c3ccccc3)N2[C@@H](c2ccc(OCCOC(=O)[C@H]3C[C@H]4C(=O)NCC(=O)N4[C@H]3c3cccc(OCCO)c3)cc2)[C@]12C(=O)Nc1ccc(I)cc12	1.23	-0.903	0.541	1.05	0.0934	0.0629	0.131	0.131	1.44	1.08
COC(=O)[C@@]1(Cc2ccc(F)cc2)[C@@H]2C(=CC(=O)[C@H]2CC(=O)C(=O)N2CCCC2)CN1C(=O)c1ccccc1	1.47	-2.78	0.643	1.38	-0.24	0.625	0.761	2.06	1.25	0.683
